SMILES strings stand for the structures. The campaign covered roughly 39,000 compounds. About 1,500 (3.8%) were called active. The entries come from a sample that favours actives as a whole.

The test system of this assay is HSkMC (human skeletal muscle cells). Put plainly: cytotoxicity call (relative viability < 0.9). The note with it: 10 µM.
On to `C[C@@H]1CCCCO[C@@H](CN(C)Cc2ccc(Cl)c(Cl)c2)[C@@H](C)CN([C@H](C)CO)C(=O)c2cc(NC(=O)Nc3ccccc3)ccc2O1`, for which the cytotoxicity call was “inactive”.
Take `C/C(=C\CO)CC[C@H](C)CCC[C@H](C)CCCC(C)C`: the cytotoxicity call is “inactive”.
Consider `N=c1ccn2c(n1)O[C@H]1[C@H](O)[C@@H](CO)O[C@H]12`, for which the cytotoxicity call is “active”.
Take `CC(=CCC1=C(C)C(=O)c2ccccc2C1=O)CCCC(C)CCCC(C)CCCC(C)C` (centres undefined): the cytotoxicity call is “inactive”.
Turning to `C[C@H](CO)N1C[C@H](C)[C@@H](CN(C)C(=O)Nc2ccccc2)Oc2ccc(NS(C)(=O)=O)cc2C1=O`, the cytotoxicity call was “inactive”.
As to `C[C@@H]1CN([C@H](C)CO)S(=O)(=O)c2ccc(C#CC3CCCC3)cc2O[C@H]1CN(C)C(=O)Cc1ccncc1`, the cytotoxicity call was “inactive”.
Turning to `Cc1c2occ(C(C)(C)C)c2cc2c3c(c(=O)oc12)CCCC3`, the cytotoxicity call was “inactive”.
In the case of `C[C@@H]1CN([C@H](C)CO)S(=O)(=O)c2ccc(C#CCN(C)C)cc2O[C@@H]1CN(C)S(C)(=O)=O`, the cytotoxicity call was “inactive”.
On to `O=C(C[C@H]1CC[C@@H]2[C@H](COC[C@@H](O)CN2C(=O)c2cccnc2)O1)NCC1CC1`, for which the cytotoxicity call is “inactive”.
Turning to `Cc1noc(C)c1S(=O)(=O)Nc1ccc2c(c1)CC(=O)N([C@H](C)CO)C[C@H](C)[C@@H](CN(C)S(=O)(=O)c1cn(C)cn1)O2`, the cytotoxicity call is “inactive”.
In the case of `COCCOC(=O)N1C(=O)[C@@]2(c3cc(C#CCC(C(=O)OC)C(=O)OC)ccc31)[C@H](C(=O)N1CCc3cc(OC)c(OC)cc3C1)[C@H]1C(=O)O[C@H](c3ccccc3)[C@H](c3ccccc3)N1[C@@H]2c1ccccc1OCCO`, the cytotoxicity call was “inactive”.
In the case of `CCS(=O)(=O)Nc1ccc2c(c1)C(=O)N(C)[C@@H]1CC[C@H](CC(=O)NCCCN3CCOCC3)O[C@@H]1CO2`, the cytotoxicity call is “inactive”.
Regarding `Cc1ccc(S(=O)(=O)Nc2ccc3c(c2)C(=O)N([C@H](C)CO)C[C@@H](C)[C@@H](CN(C)S(C)(=O)=O)O3)cc1`, the cytotoxicity call is “inactive”.
Under `COc1ccc(NC(=O)Nc2cccc3c2O[C@H](CN(C)Cc2ccc(-c4ccccc4)cc2)[C@H](C)CN([C@@H](C)CO)C3=O)cc1` stands “inactive”; under `CN1C(=O)c2cc(NC(=O)C3CCOCC3)ccc2OC[C@@H]2O[C@@H](CC(=O)NCc3ccccc3F)CC[C@H]21`, “inactive”; under `C[C@@H]1CCCCO[C@H](CN(C)CC2CCCCC2)[C@H](C)CN([C@H](C)CO)C(=O)c2cc(NC(=O)Nc3ccc(C(F)(F)F)cc3)ccc2O1`, “active”.
Regarding `C[C@H]1CN([C@@H](C)CO)C(=O)c2cccc(NC(=O)c3ccc(-c4nccs4)cc3)c2O[C@H]1CN(C)Cc1ccc(Oc2ccccc2)cc1`, the cytotoxicity call is “inactive”.
Regarding `C[C@H](CO)N1C[C@H](C)[C@@H](CN(C)C(=O)Nc2cccc3ccccc23)Oc2ccc(NC(=O)Nc3ccc4c(c3)OCO4)cc2CC1=O`, the cytotoxicity call was “active”.
Consider `C[C@@H]1CN([C@H](C)CO)C(=O)Cc2cc(NC(=O)Cc3cn(C)c4ccccc34)ccc2O[C@@H]1CN(C)Cc1ccc(C(=O)Nc2ccccc2N)cc1`, for which the cytotoxicity call is “inactive”.
Regarding `CC1(C)CCC(CN2CCN(c3ccc(C(=O)NS(=O)(=O)c4ccc(NCC5CCOCC5)c([N+](=O)[O-])c4)c(Oc4cnc5[nH]ccc5c4)c3)CC2)=C(c2ccc(Cl)cc2)C1`, the cytotoxicity call was “inactive”.
`C[C@@H]1CN([C@H](C)CO)C(=O)Cc2cc(NC(=O)Cn3cnnn3)ccc2O[C@H]1CN(C)S(=O)(=O)c1cccs1`: the cytotoxicity call was “inactive”.
Take `Cc1cc(C(C)(C)CC(C)(C)C)ccc1OCCOCC[N+](C)(C)Cc1ccccc1.[Cl-]`: the cytotoxicity call is “active”.
With `O=C(O)c1cc2sccc2s1`, the cytotoxicity call was “inactive”.
For the molecule `C[C@@H]1CN([C@H](C)CO)C(=O)Cc2cc(NS(=O)(=O)c3cn(C)cn3)ccc2O[C@@H]1CN(C)C(=O)Nc1ccccc1`, the cytotoxicity call is “inactive”.
In the case of `COc1ccc(NC(=O)Nc2ccc3c(c2)C(=O)N([C@@H](C)CO)C[C@@H](C)[C@@H](CN(C)C(=O)NC2CCCCC2)OCCCC[C@@H](C)O3)cc1` it was “active”.
Turning to `C[C@H](CO)N1C[C@H](C)[C@H](CN(C)Cc2ccccc2F)Oc2cc(C#CCN(C)C)ccc2S1(=O)=O`, the cytotoxicity call was “inactive”.
In the case of `C[C@@H]1CN([C@H](C)CO)C(=O)Cc2cc(NC(=O)CCN3CCOCC3)ccc2O[C@@H]1CN(C)C(=O)Nc1ccccc1`, the cytotoxicity call is “inactive”.
In the case of `C[C@@H]1CN([C@H](C)CO)C(=O)c2cc(NC(=O)Nc3ccc(C(F)(F)F)cc3)ccc2O[C@@H]1CN(C)S(=O)(=O)c1ccc(Cl)cc1` it was “active”; in that of `C[C@@H]1CCCCO[C@H](CN(C)C(=O)c2ccccc2)[C@@H](C)CN([C@@H](C)CO)C(=O)c2cc(NC(=O)Nc3ccc(F)cc3)ccc2O1`, “inactive”.
In the case of `Cc1ccc(S(=O)(=O)N(C)C[C@@H]2OCCCC[C@H](C)Oc3ccc(NS(=O)(=O)c4ccc(Cl)cc4)cc3C(=O)N([C@H](C)CO)C[C@@H]2C)cc1`, the cytotoxicity call was “inactive”.
`C[C@H]1CN([C@@H](C)CO)C(=O)Cc2cc(NS(=O)(=O)c3ccc(F)cc3)ccc2O[C@H]1CN(C)Cc1ccc(Oc2ccccc2)cc1`: the cytotoxicity call was “active”.
For `COc1ccc(CN(C)C[C@H]2OCCCC[C@H](C)Oc3ccc(NC(=O)Nc4ccccc4)cc3C(=O)N([C@@H](C)CO)C[C@@H]2C)cc1`, the cytotoxicity call is “inactive”.
In the case of `COc1ccc(NC(=O)N(C)C[C@H]2OCCCC[C@@H](C)Oc3ccc(NC(=O)NC(C)C)cc3C(=O)N([C@H](C)CO)C[C@H]2C)cc1` it was “inactive”; in that of `C[C@@H]1CCCCO[C@@H](CN(C)Cc2ccccc2)[C@H](C)CN([C@@H](C)CO)C(=O)c2cc(NC(=O)C3CCCCC3)ccc2O1`, “inactive”; in that of `COc1ccc(S(=O)(=O)N(C)C[C@H]2Oc3c(NC(=O)c4cc(C)nn4C)cccc3C(=O)N([C@H](C)CO)C[C@H]2C)cc1`, “inactive”.
On to `COc1ccc(CN(C)C[C@H]2OCCCC[C@@H](C)Oc3ccc(NC(=O)Nc4cccc5ccccc45)cc3C(=O)N([C@H](C)CO)C[C@@H]2C)cc1`, for which the cytotoxicity call was “active”.
`C[C@H](CO)N1C[C@H](C)[C@@H](CN(C)Cc2ccc(C(F)(F)F)cc2)Oc2ccc(NC(=O)CCC(F)(F)F)cc2C1=O`: the cytotoxicity call was “inactive”.
Under `C=CC[C@@H](CC(=O)N[C@H](CO)Cc1ccccc1)C(=O)N[C@H](COC(=O)[C@@H](CC=C)Cc1ccc(F)cc1)Cc1c[nH]c2ccccc12` stands “inactive”.
With `COCC(=O)N(C)C[C@@H]1Oc2cc(C#Cc3ccccc3)ccc2S(=O)(=O)N([C@H](C)CO)C[C@H]1C`, the cytotoxicity call is “inactive”.
As for `C[C@@H]1CN([C@@H](C)CO)C(=O)Cc2cc(NC(=O)Nc3ccc(C(F)(F)F)cc3)ccc2O[C@H]1CN(C)CC1CCCCC1`, the cytotoxicity call is “active”.
`COc1ccc(S(=O)(=O)Nc2ccc3c(c2)C(=O)N([C@@H](C)CO)C[C@H](C)[C@H](CN(C)S(=O)(=O)c2ccccc2)O3)cc1`: the cytotoxicity call was “inactive”.
Turning to `Cc1noc(C)c1S(=O)(=O)Nc1ccc2c(c1)CC(=O)N([C@H](C)CO)C[C@@H](C)[C@H](CN(C)Cc1ccc(-c3ccccc3)cc1)O2`, the cytotoxicity call was “inactive”.
With `S=C1C=C(N2CCCCC2)C[C@H](c2ccc(Cl)cc2)S1`, the cytotoxicity call is “inactive”.
In the case of `O=C(C[C@H]1CC[C@@H]2[C@H](COC[C@H](O)CN2S(=O)(=O)c2ccc(Cl)cc2)O1)NCCN1CCCC1`, the cytotoxicity call was “inactive”.
In the case of `CN[C@H]1CC[C@@H](c2ccc(Cl)c(Cl)c2)c2ccccc21`, the cytotoxicity call was “inactive”.
Turning to `CC(C)NC(=O)Nc1ccc2c(c1)CC(=O)N([C@@H](C)CO)C[C@@H](C)[C@H](CN(C)C(=O)NC1CCCCC1)O2`, the cytotoxicity call is “inactive”.
In the case of `C[C@@H]1CN([C@H](C)CO)C(=O)c2cc(NC(=O)CCCN(C)C)ccc2O[C@H]1CN(C)S(=O)(=O)c1cn(C)cn1` it was “inactive”; in that of `Nc1ccn([C@@H]2O[C@H](CO)[C@@H](O)[C@H]2O)c(=O)n1`, “inactive”.
For `COc1ccc(S(=O)(=O)N[C@H]2C=C[C@@H](CC(=O)N3CCN(c4ccccc4)CC3)O[C@H]2CO)cc1`, the cytotoxicity call is “inactive”.
Under `COCC(=O)Nc1ccc2c(c1)C(=O)N(C)[C@@H]1CC[C@@H](CC(=O)NCc3ccc(OC)cc3)O[C@@H]1CO2` stands “inactive”; under `C[C@H]1CCCCO[C@H](CN(C)Cc2ccc(Cl)c(Cl)c2)[C@@H](C)CN([C@@H](C)CO)C(=O)c2cc(NS(=O)(=O)c3ccccc3)ccc2O1`, “inactive”.
In the case of `C[C@@H]1CCCCO[C@@H](CN(C)C(=O)CCC(F)(F)F)[C@H](C)CN([C@@H](C)CO)C(=O)c2cc(NS(=O)(=O)c3cccs3)ccc2O1` it was “inactive”; in that of `COc1ccc(NC(=O)N(C)C[C@@H]2Oc3ccc(NC(=O)CCCCCC(=O)Nc4ccccc4N)cc3CC(=O)N([C@H](C)CO)C[C@H]2C)cc1`, “inactive”.
In the case of `O=C(CNc1ccc2c(c1)oc1ccccc12)c1ccc(F)cc1`, the cytotoxicity call was “inactive”.
As for `COc1ccc(NC(=O)N(C)C[C@@H]2Oc3ccc(NC(=O)CCCCCC(=O)Nc4ccccc4N)cc3C(=O)N([C@@H](C)CO)C[C@@H]2C)cc1`, the cytotoxicity call is “inactive”.
Regarding `O=C(Nc1ccc(-c2nc3ccc(NC(=O)c4ccc(Cl)cc4)cc3[nH]2)cc1)c1ccc(Cl)cc1`, the cytotoxicity call is “active”.
Regarding `C[C@@H]1CCCCO[C@H](CN(C)C(=O)NC2CCCCC2)[C@H](C)CN([C@H](C)CO)C(=O)c2cc(NC(=O)Nc3ccc(F)cc3)ccc2O1`, the cytotoxicity call is “inactive”.
Under `C[C@@H]1CCCCO[C@@H](CN(C)Cc2ccc(C(F)(F)F)cc2)[C@H](C)CN([C@@H](C)CO)C(=O)c2cc(NS(=O)(=O)c3ccc(Cl)cc3)ccc2O1` stands “active”; under `C[C@@H]1CN([C@H](C)CO)C(=O)c2cc(NC(=O)Nc3ccc(C(F)(F)F)cc3)ccc2O[C@@H]1CN(C)C(=O)Nc1ccccc1`, “inactive”.
For `C[C@H](CO)N1C[C@H](C)[C@H](CN(C)CC2CCCCC2)Oc2c(NC(=O)Nc3ccc(F)cc3)cccc2C1=O`, the cytotoxicity call is “inactive”.
Consider `NS(=O)(=O)C#Cc1ccccc1`, for which the cytotoxicity call is “active”.
Turning to `O=C(CN1CCOCC1)N[C@H]1CC[C@H](CCNC(=O)Nc2cc(F)ccc2F)O[C@H]1CO`, the cytotoxicity call was “inactive”.
Consider `C[C@@H]1CCCCO[C@@H](CN(C)CC2CC2)[C@H](C)CN([C@@H](C)CO)C(=O)c2cc(NC(=O)Nc3ccc(C(F)(F)F)cc3)ccc2O1`, for which the cytotoxicity call is “inactive”.
Regarding `C[C@H](CO)N1C[C@H](C)[C@H](CN(C)Cc2ccc(-c3ccccc3)cc2)Oc2ccc(NS(=O)(=O)c3ccc(Cl)cc3)cc2C1=O`, the cytotoxicity call was “active”.

The values above are taken from the antibiotic and cytotoxicity screens of Wong et al. (2023).
